Assay [1] in a line: inhibitors of TNFa-induced NFkB p65 translocation, primary screen, imaging, HUVEC, MLSMR starter and 10KST1 sets (AID 438).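 Further: compound added about 3h40 before a 20 min TNFalpha stimulation.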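 On inhibition: signal is the nuclear over cytoplasmic p65 intensity ratio per well.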 The following applies: HUVEC TNFa-induced p65 nuclear translocation; cell count: measured here: nuclei count (cytotoxicity indicator), at 2.08 µM; inhibition: at 2 µM, stronger effect = higher value, 0% TNFa-plus-vehicle, 100% no-TNFa wells.
The nature of assay [2]: reduction of polyQ htt aggregates in cells – imaging, exon1htt(103Q)mCFP cells, high-content imaging, primary screen (AID 483;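 active means visual image review flags a hit and inhibition of aggregation exceeds 20%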;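 further: compound exposure lasted 3 days before fixation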;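 on nuclei count: percent of the per-plate median nuclei count of sample wells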). The following applies: exon1htt(103Q)mCFP cell line, aggregate imaging, at 2 µM; inhibition of aggregation: stronger effect = higher value; nuclei count: measured here: cell count, toxicity.
The nature of assay [3]: endothelial E-selectin expression blockers – imaging, HUVEC, immunofluorescence, MLSMR starter and 10KST1 sets, primary screen (AID 487;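 active means visually confirmed hit in the image check and inhibition above 20%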;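 on inhibition: signal is fraction of cell area covered by stained E-selectin grains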;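 on nuclei count: 100% = median nuclei count of all wells on the same plate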). The following applies: HUVEC TNFalpha-induced E-selectin immunofluorescence imaging, at 2 µM; inhibition: stronger effect = higher value; nuclei count: measured here: cell number, toxicity.
In assay [4] the target is Voltage-gated potassium channel subunit beta-2 (Rattus norvegicus) (UniProt P62483). The assay is described as follows: inhibitors of rat Kvbeta2 reductase activity – biochemical, NADPH fluorescence, primary screen (AID 622;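 active means fluorescence slope higher than the sample average by over 3 SD, cut at about -0.22 in these data, passing the limit was not always enough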;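 further: slope of raw intensity against log time taken from 70 to 1610 s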). The following applies: recombinant KvBeta, 4-cyanobenzaldehyde reduction, at 10 µM, stronger effect = higher value.
Assay [5] has the same target. Put plainly: enhancers of rat Kvbeta2 NADPH turnover – biochemical, NADPH fluorescence, primary screen (AID 623;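 active means NADPH fluorescence slope more negative than the mean of all samples by about 3 SD, 99.7% confidence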;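 further: fluorescence intensity change per second fitted from 20 to 320 s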). The note with it: Recombinant KvBeta, NADPH fluorescence decrease slope, 10 min; at 10 µM; stronger effect = lower value.
The target of assay [6] is Muscarinic acetylcholine receptor M4 (Homo sapiens) (UniProt P08173). Put plainly: M4-linked GIRK flux change, two-sided – cell-based, HEK293 M4/GIRK, thallium flux, BTC-AM, M4 allosteric agonist project, primary screen (AID 625;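 active means fluorescence slope after compound addition differing from the mean of all tested samples at 99.7% confidence, mostly higher but some lower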;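 further: thallium influx through GIRK channels coupled to M4 in HEK293 cells with BTC-AM dye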). The note with it: at 10 µM, actives lie on both sides.
The nature of assay [7]: blockers of RIG-like receptor reporter activation – cell-based, Sendai virus stimulus, luciferase, 10K MLSCN set, TLR/RLR signaling modifier project, primary screen (AID 602276;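 active means inhibition at or above 50% at 10 µM; inactive means inhibition below 50%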;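 further: firefly luciferase from ISG56 promoter only with Renilla not read in this screen; 0% = Sendai virus plus DMSO and 100% = medium plus DMSO without virus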). The note with it: HEK293 RL24 IRF3 luciferase reporter, at 10 µM, stronger effect = higher value.
Assay [8] is described as follows: TLR3 IRF3 reporter activation blockers – cell-based, poly I:C stimulus, luciferase, 10K MLSCN set, primary screen (AID 602277;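 active means inhibition of the reporter signal at or above 50%; inactive means inhibition below 50%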). The following applies: HEK293-TLR3 RL24 IRF3 luciferase reporter, at 10 µM, stronger effect = higher value.

Data on 14 molecules can be found in PubChem BioAssay.

Calls of active or inactive are those of the source.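 How the source made its calls, unless noted: active means inhibition above 20% together with a positive visual image hit; inconclusive means visual image hit but inhibition not above 20%; inactive means no visual image hit.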

Sequence of Muscarinic acetylcholine receptor M4 (Homo sapiens) (P08173 whole entry, looked up): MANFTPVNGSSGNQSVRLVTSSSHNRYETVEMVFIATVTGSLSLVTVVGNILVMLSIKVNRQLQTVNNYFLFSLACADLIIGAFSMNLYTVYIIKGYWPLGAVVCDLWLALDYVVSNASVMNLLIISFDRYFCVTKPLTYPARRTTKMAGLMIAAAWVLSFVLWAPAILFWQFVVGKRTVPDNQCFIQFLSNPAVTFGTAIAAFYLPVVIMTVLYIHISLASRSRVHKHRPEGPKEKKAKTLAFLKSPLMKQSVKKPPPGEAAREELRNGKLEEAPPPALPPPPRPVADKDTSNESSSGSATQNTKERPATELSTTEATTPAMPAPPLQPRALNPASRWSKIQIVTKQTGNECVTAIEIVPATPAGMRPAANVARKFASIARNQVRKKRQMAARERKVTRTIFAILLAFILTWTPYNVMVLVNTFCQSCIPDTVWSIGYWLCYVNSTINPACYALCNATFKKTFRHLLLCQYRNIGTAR
Sequence of Voltage-gated potassium channel subunit beta-2 (Rattus norvegicus) (P62483 whole entry, looked up): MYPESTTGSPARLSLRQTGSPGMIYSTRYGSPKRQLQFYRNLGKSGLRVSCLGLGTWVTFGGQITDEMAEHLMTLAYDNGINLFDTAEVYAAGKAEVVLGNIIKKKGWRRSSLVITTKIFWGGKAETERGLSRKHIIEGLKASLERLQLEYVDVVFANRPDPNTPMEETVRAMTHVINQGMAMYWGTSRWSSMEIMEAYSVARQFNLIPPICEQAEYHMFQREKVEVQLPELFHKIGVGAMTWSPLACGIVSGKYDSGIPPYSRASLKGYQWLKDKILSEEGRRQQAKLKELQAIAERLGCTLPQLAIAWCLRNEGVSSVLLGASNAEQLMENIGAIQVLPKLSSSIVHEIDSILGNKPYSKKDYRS

In the case of `CCc1nnc(NC(=O)OCc2ccccc2)s1`, in assay [1], the cell count was 414. Moreover, the inhibition in assay [1] was 8.1% (inactive); in assay [3], -59.3% (inactive); in assay [7] it was -17.2% (inactive); in assay [8], -43.4% (inactive). The inhibition of aggregation in assay [2] was 0.2% (inactive). Further, the nuclei count came to 99.3% in assay [2] and 120% in assay [3]. Further, the fluorescence slope in assay [4] was -0.579 (inactive); in assay [6] it was 0.00857 (inactive). Further, in assay [5], the NADPH fluorescence slope is -1.5e-05 (inactive).
For `Cc1ccc2c(COn3nnc4ccc(S(=O)(=O)N(C)C)cc43)cc(=O)oc2c1C`, in assay [1], the cell count was determined as 702. The inhibition was 5.3% (inactive) in assay [1], 30.2% (inactive) in assay [3], -1.62% (inactive) in assay [7] and 10.1% (inactive) in assay [8]. Further, the inhibition of aggregation in assay [2] was 16.4% (inactive). Besides, the nuclei count in assay [2] turned out to be 96.2%; in assay [3], 94.7%. The fluorescence slope was -0.543 (inactive) in assay [4] and 0.00895 (inactive) in assay [6]. In addition, the NADPH fluorescence slope in assay [5] was -6.4e-05 (inactive).
As to `CCN1CCCC1CNCc1ccc(Cl)cc1Cl` (centres undefined), in assay [1], the cell count amounted to 474. Moreover, the inhibition in assay [1] is 13.6% (inactive); in assay [3], -106% (inactive); in assay [7], -5.98% (inactive); in assay [8], 5.14% (inactive). In assay [2], the inhibition of aggregation was 1.2% (inactive). In addition, the nuclei count was found to be 87.1% in assay [2] and 152% in assay [3]. The fluorescence slope was -0.316 (inactive) in assay [4] and 0.0068 (inactive) in assay [6]. Besides, the NADPH fluorescence slope in assay [5] is -1.4e-06 (inactive).
For `CCOC(=O)C(NC(=O)C1CCCN1C(=O)OCc1ccccc1)C(=O)OCC` (centres undefined), the cell count in assay [1] amounted to 586. The inhibition in assay [1] is 7.2% (inactive); in assay [3], -11% (inactive); in assay [7] it was 20.4% (inactive); in assay [8], 32% (inactive). Moreover, the inhibition of aggregation in assay [2] was -1.6% (inactive). Besides, the nuclei count in assay [2] came out at 105%; in assay [3] it was 97.9%. The results for the fluorescence slope in assay [4] and in assay [6] were -0.567 (inactive) and 0.00516 (inactive), respectively. In addition, the NADPH fluorescence slope in assay [5] is -1.7e-05 (inactive).
For `C=CCOc1ccc(/C(O)=C2\C(=O)C(=O)N(CCOC)C2c2cccnc2)cc1` (centres undefined), the cell count in assay [1] was 640. For the same molecule, the inhibition in assay [1] is 3.4% (inactive); in assay [3], 4% (inactive); in assay [7] it was 6.88% (inactive); in assay [8] it was 15.7% (inactive). Besides, in assay [2], the inhibition of aggregation was 14.8% (inactive). Further, the values for the nuclei count in assay [2] and in assay [3] were 105% and 101%, respectively. Further, the fluorescence slope is -0.336 (inactive) in assay [4] and 0.00592 (inactive) in assay [6]. Also, the NADPH fluorescence slope in assay [5] was -4.4e-05 (inactive).
In the case of `Nn1c(CSc2nc3ccccc3o2)nnc1CSc1nc2ccccc2o1`, the cell count in assay [1] came out at 449. The inhibition in assay [1] is -13.4% (inactive); in assay [3] it was 29.7% (inactive); in assay [7] it was 9.57% (inactive); in assay [8] it was 17% (inactive). Moreover, in assay [2], the inhibition of aggregation is 24.5% (inactive). In addition, the nuclei count worked out at 85.3% in assay [2] and 86% in assay [3]. Also, the fluorescence slope was -0.408 (inactive) in assay [4] and 0.00537 (inactive) in assay [6]. Further, the NADPH fluorescence slope in assay [5] is 5.7e-05 (inactive).
Regarding `Nc1nc(-c2ccccc2Br)cs1`, the cell count in assay [1] came to 392. In addition, the inhibition in assay [1] was 4.7% (inactive); in assay [3], -133% (inactive); in assay [7], -14.5% (inactive); in assay [8] it was -27% (inactive). The inhibition of aggregation in assay [2] was -8.3% (inactive). The values for the nuclei count in assay [2] and in assay [3] were 110% and 119%, respectively. In addition, the results for the fluorescence slope in assay [4] and in assay [6] were -0.574 (inactive) and 0.00573 (inactive), respectively. The NADPH fluorescence slope in assay [5] is -1.6e-05 (inactive).
Take `CCOc1ccccc1N1C(=O)CC(Sc2ncccc2C(=O)O)C1=O` (centres undefined): the cell count in assay [1] was 890. The inhibition is -0.7% (inactive) in assay [1], -111% (inactive) in assay [3], 12.2% (inactive) in assay [7] and 13.4% (inactive) in assay [8]. Moreover, the inhibition of aggregation in assay [2] is -13.3% (inactive). Moreover, the nuclei count was 105% in assay [2] and 136% in assay [3]. For the same molecule, the fluorescence slope in assay [4] was -0.46 (inactive); in assay [6] it was 0.00417 (inactive). Further, the NADPH fluorescence slope in assay [5] is -8.3e-07 (inactive).
For the molecule `CN1CCN(C(=O)CN(Cc2ccc(Cl)cc2)S(C)(=O)=O)CC1`, in assay [1], the cell count came out at 242. The inhibition is -2.8% (inactive) in assay [1], -25% (inactive) in assay [3], 18% (inactive) in assay [7] and 19.4% (inactive) in assay [8]. Moreover, in assay [2], the inhibition of aggregation is 6.8% (inactive). The values for the nuclei count in assay [2] and in assay [3] were 92% and 110%, respectively. Further, the fluorescence slope is -0.535 (inactive) in assay [4] and 0.00447 (inactive) in assay [6]. Further, the NADPH fluorescence slope in assay [5] was 9.7e-06 (inactive).
Regarding `CN(C)/C=c1\sc2c(C#N)cc(C(=O)c3ccc(Br)cc3)n2c1=O`, the cell count in assay [1] was 398. The inhibition in assay [1] was 8.6% (inactive); in assay [3], 0.2% (inactive); in assay [7], -3.73% (inactive); in assay [8], 19.1% (inactive). Besides, the inhibition of aggregation in assay [2] is 5.6% (inactive). Besides, the nuclei count in assay [2] and in assay [3] was 102% each time. Further, the fluorescence slope in assay [4] was -0.439 (inactive); in assay [6] it was -0.00984 (active). Also, the NADPH fluorescence slope in assay [5] was -5.9e-05 (inactive).
In the case of `Cc1cc(C)c(Cn2c(=O)n(CCCC(=O)NCc3ccco3)c(=O)c3ccccc32)c(C)c1`, the cell count in assay [1] stood at 744. Moreover, the inhibition in assay [1] is -4.2% (inactive); in assay [3], -64.2% (inactive); in assay [7], 14.8% (inactive); in assay [8], 17.8% (inactive). The inhibition of aggregation in assay [2] is 5.8% (inactive). For the same molecule, the nuclei count in assay [2] came out at 100%; in assay [3] it was 112%. Besides, the fluorescence slope in assay [4] was -0.578 (inactive); in assay [6], 0.00693 (inactive). The NADPH fluorescence slope in assay [5] was -2.4e-05 (inactive).
In the case of `COC(=O)Cn1cnc2c(nnn2-c2ccc(C)cc2)c1=O`, the cell count in assay [1] came out at 257. Further, the inhibition was 8.9% (inactive) in assay [1], -78.1% (inactive) in assay [3], -7.22% (inactive) in assay [7] and 1.35% (inactive) in assay [8]. In addition, the inhibition of aggregation in assay [2] was -6.9% (inactive). The nuclei count in assay [2] turned out to be 100%; in assay [3], 106%. Further, the fluorescence slope in assay [4] is -0.287 (inactive); in assay [6], 0.00635 (inactive). In addition, in assay [5], the NADPH fluorescence slope was -3.1e-05 (inactive).
With `COc1ccc(Cn2nnnc2C(c2ccncc2)N2CCOCC2)cc1` (centres undefined), the cell count in assay [1] was 543. Moreover, the inhibition in assay [1] was 0.5% (inactive); in assay [3], -90.6% (inactive); in assay [7] it was 7.51% (inactive); in assay [8], 9.52% (inactive). Also, the inhibition of aggregation in assay [2] was -5.2% (inactive). Further, the nuclei count worked out at 90.8% in assay [2] and 119% in assay [3]. In addition, the fluorescence slope is -0.608 (inactive) in assay [4] and 0.00759 (inactive) in assay [6]. Besides, in assay [5], the NADPH fluorescence slope was -1.7e-05 (inactive).
Consider `O=C(O)C1CC(=O)N(c2ccc(OCc3c(F)cccc3Cl)cc2)C1` (centres undefined), for which the cell count in assay [1] was found to be 571. Besides, the inhibition in assay [1] is -18.3% (inactive); in assay [3], -18.6% (inactive); in assay [7] it was 4.5% (inactive); in assay [8] it was 17.3% (inactive). The inhibition of aggregation in assay [2] was -13% (inactive). The nuclei count was determined as 100% in assay [2] and 116% in assay [3]. The fluorescence slope in assay [4] is -0.568 (inactive); in assay [6], 0.0057 (inactive). Also, in assay [5], the NADPH fluorescence slope is -2.6e-05 (inactive).
